# Hits are enriched below; roughly 12% of the tested compounds scored in any of these assays.
# G9a inh – inhibitors of human histone lysine methyltransferase G9a; Q96KQ7; G9a H3K9 monomethylation, AlphaScreen, 2 h; Potency, µM (series often up to 102 µM), for the others: top-dose activity, negative = inhibition, most hits filed as inhibitors; 350,000 compounds, 8.8% hits; note: % is set by controls: 0 for no effect and ±100 for the full control effect; nearly all actives have a fitted effect of over 75% in size
#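 Chemiluminescent proximity detection of H3K9 monomethylation, read after 10 min bead incubation in the dark. Reaction: 20 nM G9a, 500 nM biotin-H3K9 peptide, 20 uM SAM cofactor, 2 h, room temperature, following 15 min enzyme-compound preincubation.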
# BAZ2B block – BAZ2B (human) inhibition; Q9UIF8; AlphaScreen BAZ2B-H3K14Ac peptide displacement; Potency, µM (titrated, usually from 114 µM), for inactives: top-dose activity change, negative = inhibition, actives largely listed as inhibitors; 360,000 compounds, 4.4% hits; AID 504333; note: % is set by controls: 0 for no effect and ±100 for the full control effect; nearly all actives have a fitted effect of over 60% in size
# Target sequence (Q9UIF8 whole entry, looked up): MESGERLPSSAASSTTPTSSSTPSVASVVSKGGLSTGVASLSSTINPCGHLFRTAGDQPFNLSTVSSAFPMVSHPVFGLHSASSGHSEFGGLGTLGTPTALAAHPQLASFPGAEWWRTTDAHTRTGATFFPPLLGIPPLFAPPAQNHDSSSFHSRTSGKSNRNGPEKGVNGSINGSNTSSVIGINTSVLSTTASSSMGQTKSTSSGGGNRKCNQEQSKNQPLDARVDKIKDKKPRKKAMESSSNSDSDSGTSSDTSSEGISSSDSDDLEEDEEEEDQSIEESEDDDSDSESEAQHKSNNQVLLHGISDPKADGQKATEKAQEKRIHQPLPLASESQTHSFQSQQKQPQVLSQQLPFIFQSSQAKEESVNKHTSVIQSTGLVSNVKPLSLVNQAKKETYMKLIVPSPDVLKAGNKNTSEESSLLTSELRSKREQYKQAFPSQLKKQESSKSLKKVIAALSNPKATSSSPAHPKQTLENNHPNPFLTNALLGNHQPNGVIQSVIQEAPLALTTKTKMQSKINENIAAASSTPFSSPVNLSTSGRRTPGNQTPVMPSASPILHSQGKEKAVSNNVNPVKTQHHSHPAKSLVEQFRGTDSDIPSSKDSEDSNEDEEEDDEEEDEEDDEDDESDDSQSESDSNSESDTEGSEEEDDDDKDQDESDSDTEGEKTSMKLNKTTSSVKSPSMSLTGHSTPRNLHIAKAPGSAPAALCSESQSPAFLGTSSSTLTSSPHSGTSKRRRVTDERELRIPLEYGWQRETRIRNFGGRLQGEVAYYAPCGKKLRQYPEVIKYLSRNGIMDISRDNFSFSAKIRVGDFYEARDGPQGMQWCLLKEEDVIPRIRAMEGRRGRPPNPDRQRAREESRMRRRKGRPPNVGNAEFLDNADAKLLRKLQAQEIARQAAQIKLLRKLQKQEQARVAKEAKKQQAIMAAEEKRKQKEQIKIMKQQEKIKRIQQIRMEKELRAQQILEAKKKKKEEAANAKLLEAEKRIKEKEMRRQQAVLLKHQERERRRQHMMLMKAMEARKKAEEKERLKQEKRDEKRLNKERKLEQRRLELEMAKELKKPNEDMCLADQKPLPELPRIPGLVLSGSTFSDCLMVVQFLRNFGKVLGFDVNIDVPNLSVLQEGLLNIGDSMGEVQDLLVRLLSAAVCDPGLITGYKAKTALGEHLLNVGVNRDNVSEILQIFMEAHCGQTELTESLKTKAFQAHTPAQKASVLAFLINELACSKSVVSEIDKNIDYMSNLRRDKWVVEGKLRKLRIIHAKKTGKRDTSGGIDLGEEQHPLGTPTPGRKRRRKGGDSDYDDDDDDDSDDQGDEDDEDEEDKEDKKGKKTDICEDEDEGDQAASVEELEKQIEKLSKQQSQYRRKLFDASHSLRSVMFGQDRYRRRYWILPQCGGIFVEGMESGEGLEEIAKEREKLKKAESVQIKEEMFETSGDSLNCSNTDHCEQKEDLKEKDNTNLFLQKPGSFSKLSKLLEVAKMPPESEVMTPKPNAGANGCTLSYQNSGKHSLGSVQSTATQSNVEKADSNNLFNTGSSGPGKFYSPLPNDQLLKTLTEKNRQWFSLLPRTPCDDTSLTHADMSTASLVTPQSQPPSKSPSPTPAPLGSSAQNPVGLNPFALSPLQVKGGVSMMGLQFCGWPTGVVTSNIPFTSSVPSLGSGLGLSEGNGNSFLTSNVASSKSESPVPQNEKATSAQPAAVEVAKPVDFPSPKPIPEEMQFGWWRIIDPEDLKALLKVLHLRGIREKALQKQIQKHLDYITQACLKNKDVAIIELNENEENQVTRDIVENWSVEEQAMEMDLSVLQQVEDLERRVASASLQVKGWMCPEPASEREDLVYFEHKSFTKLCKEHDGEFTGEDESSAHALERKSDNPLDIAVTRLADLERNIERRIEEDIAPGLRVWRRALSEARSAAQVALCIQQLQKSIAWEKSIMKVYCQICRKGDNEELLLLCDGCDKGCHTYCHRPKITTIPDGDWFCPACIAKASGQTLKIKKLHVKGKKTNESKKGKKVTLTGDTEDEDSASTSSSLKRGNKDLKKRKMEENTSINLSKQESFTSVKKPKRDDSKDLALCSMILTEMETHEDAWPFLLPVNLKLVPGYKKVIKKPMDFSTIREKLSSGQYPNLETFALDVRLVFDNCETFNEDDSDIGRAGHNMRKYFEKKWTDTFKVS
#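 In this displacement format the biotinylated H3(5-23) peptide acetylated at Lys14 serves as ligand at 50 nM, with BAZ2B at 50 nM in PBS pH 7.4 containing 0.01% Tween-20. Donor and acceptor beads are 10 ug/mL final.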
# JMJD2A Tudor – JMJD2A Tudor domain (human) inhibition | AlphaScreen JMJD2A-Tudor / H3K4me3 peptide binding | 390,000 compounds, 4.4% hits | O75164 | AID 504339 | Potency, µM (top dose mostly 114 µM), for the others: at the highest dose activity change, negative = inhibition, usual class: inhibitors; note: % is set by controls: 0 for no effect and ±100 for the full control effect; nearly all actives have a fitted effect of over 50% in size
# L3MBTL1 inh – inhibitors of human L3MBTL1 | Q9Y468 | AlphaScreen L3MBTL1–H3K9me1 peptide binding | Potency, µM (titrated, usually from 57.1 µM), for the others: at the top dose activity, negative = inhibition, hits mostly inhibitors | 230,000 compounds, 0.66% hits | AID 485360; note: % is set by controls: 0 for no effect and ±100 for the full control effect; nearly all actives have a fitted effect of over 60% in size
#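 AlphaScreen proximity signal between nickel-chelate acceptor and streptavidin donor beads (final 10 ug/mL) reports binding of 50 nM L3MBTL1 to 75 nM biotin-H3 K9me1 peptide; complex incubated with compounds 30 min at room temperature; cefsulodin titration as control.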
# Sfp inh – blocks B. subtilis Sfp PPTase activity; Q9F4F7; Biochemical Sfp PPTase activity, qHTS; Potency, µM, inactives show largest response in the series, negative = inhibition, hits mostly inhibitors; 310,000 compounds, 3.5% hits;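 note: the enzyme is Sfp with the accession as filed and its product quenches rhodamine fluorescence; 0% = enzyme reaction without inhibitor and -100% = no enzyme wells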
#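 With Hepes-Na pH 7.6 buffer containing 10 mM MgCl2, Sfp (15 nM) modified BHQ-2-YbbR (12.5 uM) using rhodamine-CoA (5 uM). Two reads 30 minutes apart at 525/598 nm yielded each well's rate.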
# HP1b chromo inh – inhibitors of HP1-beta chromodomain binding to methylated histone tails; P83916; AlphaScreen HP1-beta / biotin-H3K9me3 peptide binding; Potency, µM (top dose mostly 114 µM), for the others: at the top dose activity change, negative = inhibition, most hits filed as inhibitors; 390,000 compounds, 0.56% hits; AID 540317; note: nearly all actives have a fitted effect of over 70% in size
#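 Compound inhibition of the preformed complex between 50 nM HP1-beta and 50 nM biotinylated H3K9me3 peptide was read by AlphaScreen. Buffer was PBS pH 7.4 with 0.01% Tween-20. Incubations ran 30 min at room temperature, with 10 ug/mL donor/acceptor beads.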
# * marks the source's active call; other numbers are inactive results; ? = inconclusive; . = no result shown; ! = a repeat was not active; [ ] = remark or other dose. Calls come from the whole dose curve; as a rule, active = well fitted curve in the direction sought with a large enough effect; inconclusive = small, poorly fitted or top-dose-only effect, or another doubt; inactive = no such curve, though single readings can be large; an effect the other way counts as inactive or inconclusive. Potency is the fitted concentration of half-maximal effect.
SMILES,G9a inh,BAZ2B block,JMJD2A Tudor,L3MBTL1 inh,Sfp inh,HP1b chromo inh
C=CC1=C(C)/C(=C/c2[nH]c(Cc3[nH]c(/C=C4\NC(=O)C(C)=C4C=C)c(C)c3CCC(=O)O)c(CCC(=O)O)c2C)NC1=O,.,.,.,.,39.8µM*,.
CC1CCCN(C(=O)COC(=O)CNS(=O)(=O)c2ccc3ccccc3c2)C1 (stereo unspecified),7.08µM*,-13.0%,-13.1%,23.7%,.,5.9%
CCC(C)/C(C)=N/Nc1ccc(S(N)(=O)=O)cc1[N+](=O)[O-] (stereo unspecified),?,.,?,-23.1%,-5.7%,?
O=C(Nc1nc2ccsc2c(=O)s1)c1ccco1,39.8µM*,?,35.5µM*,.,?,?
Cc1ccn2c(NCc3ccc4c(c3)OCO4)c(-c3ccc(O)cc3)nc2c1,11.1%[59 µM],2.8%,-2.2%,.,-8.7%,14.1%
CSc1nc(SCC(=O)O)c2sc3nc(-c4ccccc4)c4c(c3c2n1)CCC4,17.8µM*,22.4µM*,28.2µM*,-5.0%,-16.4%,?
COc1cc(O)c(C(C)=O)c(CC(=O)O)c1,?,39.8µM*,31.6µM*,.,89.1µM*,?
O=C(c1ccc2ccccc2c1)N1CCN(c2ccc(O)cc2)CC1,31.6µM*,-36.6%,?,-2.8%,?,?
C=CCN(CC=C)c1nc2ccccc2nc1C(C#N)C(=O)OCCOC (stereo unspecified),50.1µM*,-31.4%,-20.1%,-7.6%,1.4%,35.5%
CCN(CC)C(=O)Cn1c(SCCOc2ccc(Cl)cc2)nc2ccccc21,?,?,-28.8%,.,.,9.1%
Cc1ccc(NC(=O)Cn2cc(C(=O)c3ccco3)c3ccccc32)c(C)c1,3.2%[59 µM],-12.7%,-17.1%,.,.,31.5%
CNC(=O)c1c(NC(=O)c2nc3ccccc3s2)sc2c1CCC2,39.8µM*,-9.6%,.,.,17.8µM*,.
Cc1ccc(NC(=O)c2c(NC(=O)C(F)(F)F)sc3c2CCCCC3)cc1,?,-29.2%,?,.,.,?
C#CCOCCOCCOCCNc1nc(N2CCN(C(=O)[C@H]([C@@H](C)CC)n3cc([C@@H](N)CO)nn3)CC2)nc(N2CCN(C(=O)[C@H]([C@@H](C)CC)n3cc([C@@H](N)CC(C)C)nn3)CC2)n1,-28.6%[12.7 µM],50.1µM*,50.1µM*,-16.5%,8.2%,29.4%
O=C(COC(=O)/C=C/c1ccco1)NC1CCCCC1,14.6%[12.7 µM],-2.6%,?,-9.5%,.,-36.6%
COc1ccc(S(=O)(=O)N2N=C(c3ccc(NS(C)(=O)=O)cc3)CC2c2ccco2)cc1 (stereo unspecified),?,.,-30.9%,.,56.2µM*,16.4%
CC(C)c1ccccc1-n1cc[nH]c1=S,3.98µM*,?,22.4µM*,33.2%,?,22.7%
O=C(CNC(=O)c1ccccc1Cl)OCc1cc(=O)n2ccsc2n1,-3.4%[59 µM],1.1%,1.0%,.,.,49.2%
CCOc1ccc(-c2nnc3ccc(SCc4ccc(C(=O)OC)o4)nn23)cc1,11.2µM*,3.1%,-35.8%,.,11.2µM*,12.4%
Cc1cc(/C=N/NC(=O)c2cccc(F)c2)c(C)n1-c1ccccc1,-46.2%,-32.0%,?,15.9%,6.2%,-1.8%
CCOc1ccc(C2=CC(c3cc(Br)ccc3F)n3ncnc3N2)cc1Cl (stereo unspecified),-34.3%[59 µM],-9.9%,-23.1%,.,.,24.3%
COc1cc2nc(N3CCN(c4cc(C)ccc4C)CC3)nc(N)c2cc1OC,50.1µM*,50.1µM*,?,.,79.4µM*,-14.7%
COC(=O)[C@H]1[C@H]2C[C@@H]3c4[nH]c5cc(OC)ccc5c4CCN3C[C@H]2C[C@@H](OC(=O)c2cc(OC)c(OC)c(OC)c2)[C@@H]1OC,22.4µM*!,28.2µM*,56.2µM*,?,11.7%,?
Cc1oc(C)c2c(=O)cc(-c3ccc4c(c3)OCO4)cc(OC(=O)c3cccc(Br)c3)c12,?,-28.9%,-32.6%,.,.,6.1%
O=C(NCCc1ccccc1)c1nc2nc(-c3cccs3)cc(C(F)(F)F)n2n1,-44.5%[59 µM],50.1µM*,?,-22.0%,?,50.3%
SMILES,G9a inh,BAZ2B block,JMJD2A Tudor,L3MBTL1 inh,Sfp inh,HP1b chromo inh
O=C(Cn1c(N2CCN(c3ccccc3)CC2)nc2ccccc21)c1ccccc1,50.1µM*,-10.6%,-4.5%,0.4%,-2.8%,14.1%
Cc1cnc(C(=O)OCC(=O)N=c2sccn2Cc2ccccc2Cl)cn1,4.3%,-18.6%,-12.1%,.,3.4%,38.7%
COc1ccc(C(=O)c2ccc(OC)c3cccc(O)c23)cc1OC,56.2µM*,?,?,.,-16.5%,6.3%
Cn1c(CCC(=O)Nc2ccc(F)cc2)nc2cc(S(=O)(=O)N3CCOCC3)ccc21,-28.3%,12.8%,-3.9%,-4.7%,.,31.4%
COc1cccc(N2CCN(C(=O)CCCCCNc3nc(=S)[nH]c4ccccc34)CC2)c1,-45.6%,31.6µM*,-32.6%,-22.2%,9.8%,-3.3%
Cc1ccc(Cl)cc1N1CCN(C(=O)Cc2cn(C)c3ccccc23)CC1,12.6µM*,?,?,.,-11.7%,?
C#CCOc1ccc(C(=O)N(C)c2ccccc2I)cc1,.,.,-16.6%,.,20.5%,54.3%
Cc1cc(C(=O)O)ccc1-c1ccc(/C=N/n2cnnc2)o1,56.2µM*,1.5%,2.1%,.,-7.1%,33.0%
COc1ccc(NC(=O)Nc2c[nH]c(=O)[nH]c2=O)c(OC)c1,4.2%[59 µM],-3.7%,-0.6%,.,.,32.9%
Cc1ccc(S(=O)(=O)c2c(N)n(Cc3ccco3)c3nc4ccccc4nc23)cc1C,?,-25.9%,-15.7%,.,35.5µM*,23.3%
Cc1ccc(-c2c[nH]c(=S)n2-c2ccccc2)cc1,0.708µM*,?,?,-24.7%,20µM*,-13.7%
COc1ccc(NC(=O)CSC2CCCCC2)cc1,-45.2%[12.7 µM],7.8%,-9.6%,5.1%,-2.6%,30.3%
CCCN(C(=O)Cn1c(=O)oc2cc(Cl)ccc21)c1ccc(C(C)C)cc1,?,-12.5%,18.4%,.,.,54.6%
COc1ccc2[nH]c3c(N4CCc5ccccc5C4)ncnc3c2c1,44.7µM*,?,?,.,-13.0%,-17.9%
CN(C)/N=C1\CCS(=O)(=O)c2sccc21,?,-2.6%,-25.8%,3.3%,2.3%,30.7%
O=C1NN(c2ccc(F)c(Cl)c2)C(=O)/C1=C\c1cccc(OC(=O)c2cccs2)c1,20µM*,?,79.4µM*,.,-6.0%,?
CC1(C)N=C(Nc2nc3ccccc3o2)NC2=C1C(=O)CCC2,.,.,-29.9%,.,.,.
Cc1ccc(Oc2nc3ccccn3c(=O)c2/C=C(\C#N)c2nc3ccccc3s2)c(C)c1,2.51µM*,-1.8%,2.4%,.,.,55.0%
COc1ccc(-c2cc(C(=O)Oc3ccc(C)c(C)c3)c3ccccc3n2)cc1,74.3%[59 µM],57.4%,41.2%,.,.,63.2%
N#Cc1c(NC(=O)c2nc3ncccn3n2)sc2c1CCCCC2,-15.1%[59 µM],30.1%,-12.2%,-6.5%,-22.5%,22.2%
O=c1c2ccccc2nc(-c2ccccc2)n1Cc1ccco1,?,-32.4%,-26.1%,-0.4%,2.6%,3.7%

# Screening results from PubChem.
